Only some compounds are listed: those with a hit (about 7% of all), similar ones and a draw of the others.
ADAM10 inh: human ADAM10 inhibitors, primary screen, biochemical, QFRET, HTS | Disintegrin and metalloproteinase domain-containing protein 10 (Homo sapiens), O14672 | recombinant ADAM10, EDANS/DABCYL FRET peptide cleavage, 3 h | inhibition, % at 7 µM | 370,000 tested, 0.62% active;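 active = inhibition above a per-campaign cutoff equal to the mean of compounds falling between control-based bounds plus 3 SD, cut at about 20% in these data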
GRIN3A LBD mod: binders of NR3A ligand-binding domain, primary screen, biophysical, differential scanning fluorimetry, uHTS. 340,000 tested, 2.5% active. Tm shift relative to glycine control, % at 25 µM. NR3A LBD differential scanning fluorimetry, Tm shift; 0% = protein alone, 100% = glycine-bound protein;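 active = melting temperature shift of at least 10% of the positive control shift, at one fixed dose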
proKLK7 act: proKLK7 zymogen activators, primary screen, biochemical, fluorescence intensity | Kallikrein-7 (Homo sapiens), P49862 | purified proKLK7, EDANS-DABCYL substrate fluorescence; 100% is mature enzyme control, 0% vehicle | activation, % at 7 µM | 370,000 tested, 0.9% active | AID 652039, 2013;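 active = activation above the mean of all tested compounds plus 3 SD, computed per campaign excluding outliers beyond control limits, cut at about 13% in these data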
AHR act: AHR activators, primary screen, cell-based, luminescence, luciferase reporter, human | AHR-responsive luciferase reporter cells | 320,000 tested, 2.5% active | Aryl hydrocarbon receptor (Homo sapiens), P35869 | activation, % at 5 µM | AID 2796, 2010; in the data active = activation above about 47%
ADAM17 inh: ADAM17 inhibitors, primary screen, biochemical, QFRET | Disintegrin and metalloproteinase domain-containing protein 17 (Homo sapiens), P78536 | recombinant ADAM17, EDANS/DABCYL FRET peptide cleavage | inhibition, % at 6.95 µM | 370,000 tested, 0.83% active | AID 720648, 2013;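 active = inhibition above the mean of compounds lying between control limits plus 3 SD, set per campaign, cut at about 8.5% in these data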
Target sequence (P78536 215-824 limits assumed): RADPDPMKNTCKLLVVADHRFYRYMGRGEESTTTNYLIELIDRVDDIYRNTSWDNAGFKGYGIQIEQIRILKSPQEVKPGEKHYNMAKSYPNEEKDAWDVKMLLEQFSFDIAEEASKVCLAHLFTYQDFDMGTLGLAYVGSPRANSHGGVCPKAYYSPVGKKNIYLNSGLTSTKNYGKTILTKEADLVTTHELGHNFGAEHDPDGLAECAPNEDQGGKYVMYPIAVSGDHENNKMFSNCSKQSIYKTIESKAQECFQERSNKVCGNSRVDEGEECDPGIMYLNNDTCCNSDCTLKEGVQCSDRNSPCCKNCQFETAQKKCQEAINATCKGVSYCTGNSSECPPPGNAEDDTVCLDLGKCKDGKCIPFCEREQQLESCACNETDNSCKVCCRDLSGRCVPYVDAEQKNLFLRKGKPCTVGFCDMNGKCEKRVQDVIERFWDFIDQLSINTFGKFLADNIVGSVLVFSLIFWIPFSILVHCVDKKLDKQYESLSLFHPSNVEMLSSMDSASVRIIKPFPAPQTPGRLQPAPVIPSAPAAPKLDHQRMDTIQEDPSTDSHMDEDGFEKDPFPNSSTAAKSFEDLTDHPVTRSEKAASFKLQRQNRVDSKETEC
rCAG RNA binder: binders of r(CAG) RNA repeats, primary screen, biochemical, fluorescence; inhibition, % at 3 µM; r(CAG) RNA repeat, TO-PRO-1 dye displacement fluorescence; 370,000 tested, 1.3% active;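 active = inhibition above the plate cutoff, the mean of all test compounds on that plate plus 3 SD, cut at about 35% in these data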;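 note: higher means more dye released from RNA so lower well fluorescence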
ADAM10 ctr: ADAM10 inhibitors, counter-screen for ADAM17 exosite inhibitor project, biochemical, FRET, human ADAM10 | shares compounds with ADAM17 inh | recombinant ADAM10, EDANS/DABCYL FRET peptide cleavage, 3 h | inhibition, % at 6.95 µM | 2,900 tested, 47% active | AID 743256, 2014;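 active = mean inhibition over the triplicate runs exceeds the activity threshold set in the earlier primary screen, cut at about 20% in these data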
ADAM17 confirm: ADAM17 inhibitors, hit retest, confirmation, biochemical, QFRET peptide cleavage; shares compounds with ADAM17 inh; recombinant ADAM17, EDANS/DABCYL QFRET peptide cleavage; inhibition, % at 6.95 µM; 2,900 tested, 65% active; AID 743257, 2014;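 active = mean inhibition across replicates above the hit cutoff set in the primary screen, cut at about 8.5% in these data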
A number is an active result; 0 = inactive; - = not tested or not shown; ! = not confirmed by another sample.

SMILES	ADAM10 inh	GRIN3A LBD mod	proKLK7 act	AHR act	ADAM17 inh	rCAG RNA binder	ADAM10 ctr	ADAM17 confirm
CC(=O)c1cccc(NC(=S)NCc2ccccc2)c1	0	0	0	0	0	0	-	-
COc1ccc([C@@H]2CC(=O)c3c(O)cc(O)cc3O2)cc1O	0	0	0	0	0	0	-	-
Cc1onc(-c2ccccc2)c1CNC(=O)Nc1ccc(C(F)(F)F)cc1	0	11	0	0	9.1	0	27	16
COC(=O)C1=C(C)N(Cc2ccc(C(F)(F)F)cc2)C(=NCc2ccccc2)NC1c1ccc(C(F)(F)F)cc1 (centres undefined)	0	-	0	-	0	0	-	-
CC(C)(C)OC(=O)N/N=C/c1cccn1-c1ccc([N+](=O)[O-])cc1	0	0	0	0	0	0	-	-
COc1ccc(Cn2cc(F)c(=O)n(CCC(C)C)c2=O)cc1[N+](=O)[O-]	0	0	0	0	9.8	0	0	0
COC(=O)[C@]12C[C@H](CC(=O)NCc3ccc(OC)c(OC)c3)C(=O)N(Cc3ccc4c(c3)OCO4)C1=C[C@H](C(C)C)O[C@@H]2C1CC1	0	-	0	-	0	0	-	-
CCCOC(=O)c1cc(-c2ccc(/C=C3/C(=O)N(C)C(=O)C(C#N)=C3C)o2)ccc1Cl	-	0	-	0	-	-	-	-
Cc1cc(C)c(C)c(S(=O)(=O)N2CCC(C(=O)NCc3cccs3)CC2)c1C	0	-	0	-	8.8	0	0	0
Cc1cc2c(c(=O)o1)[C@@]1(C(=O)N(C)c3ccc([N+](=O)[O-])cc31)C1=C(CCCC1=O)O2	0	-	0	-	8.7	0	0	0
CCCCN1C(=O)N(CCc2ccc(F)cc2)S(=O)(=O)c2cc(C(F)(F)F)ccc21	0	0	0	-	0	0	-	-
Cc1c(Cl)c([N+](=O)[O-])nn1CC(=O)NC12CC3CC(CC(C3)C1)C2	0	0	0	0	11	0	0	0
O=C(Nc1cccc(-n2cccn2)c1)C1CCCN(Cc2ccccc2F)C1 (centres undefined)	0	0	0	0	11.4	0	0	0
O=C(COC(=O)c1cccc(NS(=O)(=O)/C=C/c2ccccc2)c1)Nc1ccccc1OC(F)F	0	18.6	0	0	9.9	0	0	14.6
Cc1cc(C)n(-c2nc(Nc3ccccc3)nc(-n3nc(C)cc3C)n2)n1	0	0	0	0	0	0	-	-
COc1ccc2c(c1)oc(=O)c1ccccc12	0	0	0	0	0	0	-	-
COc1cc2c(c(O)c1OC)-c1c(cc(OC)c(OC)c1OC)C[C@@H](C)[C@@H](C)C2	0	0	0	0	8.8	0	0	0
C/C(=N\NC(=S)NCCc1ccccc1)c1ccc(Cl)cc1	0	0	0	0	9.6	0	0	0
CCOC(=O)C1=CCN(S(=O)(=O)c2ccc(Cl)cc2)C1c1cccc(F)c1 (centres undefined)	0	-	0	-	0	0	-	-
CCCCCCCCN1C(=O)[C@@H](CC(=O)NCc2cccs2)C[C@@]2(C(=O)OC)C1=C[C@H](COCc1ccccc1)O[C@@H]2C	0	-	0	-	0	0	-	-
O=C(O)c1ccc(Cl)c2c1C1C=CCC1C(c1ccccn1)N2 (centres undefined)	-	-	-	0	-	-	-	-
CCCCn1c(-c2csc3c2CCCC3)n[nH]c1=S	0	0	0	0	12.8	0	0	0
COc1cccc(NC(=O)C2CCC(CNS(=O)(=O)c3cccc4cccnc34)CC2)c1 (centres undefined)	0	0	0	0	0	0	-	-
COc1ccc(S(=O)(=O)Nc2cccc3c2O[C@H](CN(C)C(=O)Nc2ccc(C(F)(F)F)cc2)[C@@H](C)CN([C@H](C)CO)C3=O)cc1	21	0	0	0	16	0	21	14
COc1cccc(Cn2cnc3c(NS(=O)(=O)c4cc(Cl)ccc4Cl)c(C)c(C)cc32)c1	0	0	0	0	8.9	0	20	11
SMILES	ADAM10 inh	GRIN3A LBD mod	proKLK7 act	AHR act	ADAM17 inh	rCAG RNA binder	ADAM10 ctr	ADAM17 confirm
Cc1cc(C)c(S(=O)(=O)Nc2ccc3c(c2)CCC3)c(C)c1	0	0	0	0	12.8	0	25.5	12.2
C/C(=N\NC(=O)c1c(Br)c(C)nn1C)c1ccc(NC(=O)C(C)Oc2ccc(Cl)cc2C)cc1 (centres undefined)	0	0	0	0	9.1	0	0	0
O=C(c1cccc(COc2ccc(Cl)cc2Cl)c1)N1CCN(c2ccccn2)CC1	0	0	0	0	10.7	0	0	9.3
CCOC(=O)C1=C(C)NC(C)=C(C(=O)OCC)C1c1ccc([N+](=O)[O-])s1	0	0	0	0	9.2!	0	24	12
Cc1ccc(-n2c(C3CC3c3ccc(Cl)cc3)n[nH]c2=S)cc1 (centres undefined)	0	0	0	0	11.5	0	0	11.9
C/C(=C\c1ccc(C(=O)O)cc1)c1ccc2c(c1)C(C)(C)CCC2(C)C	0	0	0	0	9.0	0	0	0
CNC(=O)C1=C(C)n2c(nc3ccccc32)NC1c1ccc(OC)cc1 (centres undefined)	0	0	0	0	0	0	-	-
O=S1(=O)CCN2C(c3ccc4c(c3)CCCC4)=CSC2=N1	0	0	0	0	8.7	0	24	12
Cc1c(OCc2nn[nH]n2)ccc2c(-c3ccccc3)cc(=O)oc12	0	0	0	0	0	0	-	-
COc1cc2ccc(=O)oc2c(CC=C(C)C)c1OC	0	0	0	0	0	0	-	-
CCOc1ccc(S(=O)(=O)NCCC(=O)NCc2ccco2)cc1	0	0	0	0	0	0	-	-
Cc1cc(C)cc(NC(=O)c2ccc(Cn3nc(C)c(Cl)c3C)o2)c1	0	0	0	0	9.8	0	21.2	9.5
CCCCn1c(SCC(=O)NCc2ccccc2)nc2ccc(N3CCOCC3)cc2c1=O	0	0	0	0	0	0	-	-
Cc1c(Cl)cccc1NC(=S)NCCC(c1ccccc1)c1ccccc1	0	0	0	0	9.2	0	21	10
COc1ccc(C2=NN(C(=O)CSc3nnc(-c4ccccc4F)o3)C(c3ccco3)C2)cc1 (centres undefined)	0	0	0	0	11	0	0	0
COc1ccc(-c2n[nH]c(C)c2-c2ccc(Cl)cc2)c(O)c1OC	0	0	0	0	11	0	22	0
Cc1cc(N/N=C/c2c(O)ccc3ccccc23)nc(-c2ccccc2O)n1	0	14	0	0	9.2	0	0	0

Screening results deposited in PubChem by several laboratories.
